The source made the active and inactive calls.
How the values were obtained:
[1] = small molecules captured by biotinylated probe aFSTL3 – biochemical, small-molecule microarray, fluorescence 635/667, stem cell growth factor project, primary screen (AID 1064); conditions: higher = more signal;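 also: measures binding of the biotinylated anti-FSTL3 antibody to printed compounds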
[2] = binders from COS7 lysate, DM2A8 probe, primary screen, torsin A project, cell lysate, small-molecule microarray, fluorescence 635/667 (AID 1065); conditions: higher = more signal, COS7 lysate expressing mutant human TOR1A
[3] = small molecules captured by biotinylated probe aFGF2 – biochemical, small-molecule microarray, fluorescence 635/667, stem cell growth factor project, primary screen (AID 1067); conditions: higher = more signal;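 also: measures binding of biotinylated aFGF2 protein to printed compounds on slides; z-score merges feature fluorescence and signal-to-noise across triplicate slides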
[4] = small molecules captured by biotinylated probe aFGF10 – biochemical, small-molecule microarray, fluorescence 635/667, stem cell growth factor project, primary screen (AID 1071); conditions: higher = more signal;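 also: score merges 667 nm spot intensity and signal to noise from triplicate slides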
[5] = target: Neurogenic locus notch homolog protein 2 (Homo sapiens) (UniProt Q04721); assay: small molecules binding Notch2 protein – biochemical, small-molecule microarray, 635 nm fluorescence, stem cell growth factors, primary screen (AID 1073); conditions: higher = more signal
Neurogenic locus notch homolog protein 2 (Homo sapiens), sequence (Q04721 whole entry, looked up, canonical isoform): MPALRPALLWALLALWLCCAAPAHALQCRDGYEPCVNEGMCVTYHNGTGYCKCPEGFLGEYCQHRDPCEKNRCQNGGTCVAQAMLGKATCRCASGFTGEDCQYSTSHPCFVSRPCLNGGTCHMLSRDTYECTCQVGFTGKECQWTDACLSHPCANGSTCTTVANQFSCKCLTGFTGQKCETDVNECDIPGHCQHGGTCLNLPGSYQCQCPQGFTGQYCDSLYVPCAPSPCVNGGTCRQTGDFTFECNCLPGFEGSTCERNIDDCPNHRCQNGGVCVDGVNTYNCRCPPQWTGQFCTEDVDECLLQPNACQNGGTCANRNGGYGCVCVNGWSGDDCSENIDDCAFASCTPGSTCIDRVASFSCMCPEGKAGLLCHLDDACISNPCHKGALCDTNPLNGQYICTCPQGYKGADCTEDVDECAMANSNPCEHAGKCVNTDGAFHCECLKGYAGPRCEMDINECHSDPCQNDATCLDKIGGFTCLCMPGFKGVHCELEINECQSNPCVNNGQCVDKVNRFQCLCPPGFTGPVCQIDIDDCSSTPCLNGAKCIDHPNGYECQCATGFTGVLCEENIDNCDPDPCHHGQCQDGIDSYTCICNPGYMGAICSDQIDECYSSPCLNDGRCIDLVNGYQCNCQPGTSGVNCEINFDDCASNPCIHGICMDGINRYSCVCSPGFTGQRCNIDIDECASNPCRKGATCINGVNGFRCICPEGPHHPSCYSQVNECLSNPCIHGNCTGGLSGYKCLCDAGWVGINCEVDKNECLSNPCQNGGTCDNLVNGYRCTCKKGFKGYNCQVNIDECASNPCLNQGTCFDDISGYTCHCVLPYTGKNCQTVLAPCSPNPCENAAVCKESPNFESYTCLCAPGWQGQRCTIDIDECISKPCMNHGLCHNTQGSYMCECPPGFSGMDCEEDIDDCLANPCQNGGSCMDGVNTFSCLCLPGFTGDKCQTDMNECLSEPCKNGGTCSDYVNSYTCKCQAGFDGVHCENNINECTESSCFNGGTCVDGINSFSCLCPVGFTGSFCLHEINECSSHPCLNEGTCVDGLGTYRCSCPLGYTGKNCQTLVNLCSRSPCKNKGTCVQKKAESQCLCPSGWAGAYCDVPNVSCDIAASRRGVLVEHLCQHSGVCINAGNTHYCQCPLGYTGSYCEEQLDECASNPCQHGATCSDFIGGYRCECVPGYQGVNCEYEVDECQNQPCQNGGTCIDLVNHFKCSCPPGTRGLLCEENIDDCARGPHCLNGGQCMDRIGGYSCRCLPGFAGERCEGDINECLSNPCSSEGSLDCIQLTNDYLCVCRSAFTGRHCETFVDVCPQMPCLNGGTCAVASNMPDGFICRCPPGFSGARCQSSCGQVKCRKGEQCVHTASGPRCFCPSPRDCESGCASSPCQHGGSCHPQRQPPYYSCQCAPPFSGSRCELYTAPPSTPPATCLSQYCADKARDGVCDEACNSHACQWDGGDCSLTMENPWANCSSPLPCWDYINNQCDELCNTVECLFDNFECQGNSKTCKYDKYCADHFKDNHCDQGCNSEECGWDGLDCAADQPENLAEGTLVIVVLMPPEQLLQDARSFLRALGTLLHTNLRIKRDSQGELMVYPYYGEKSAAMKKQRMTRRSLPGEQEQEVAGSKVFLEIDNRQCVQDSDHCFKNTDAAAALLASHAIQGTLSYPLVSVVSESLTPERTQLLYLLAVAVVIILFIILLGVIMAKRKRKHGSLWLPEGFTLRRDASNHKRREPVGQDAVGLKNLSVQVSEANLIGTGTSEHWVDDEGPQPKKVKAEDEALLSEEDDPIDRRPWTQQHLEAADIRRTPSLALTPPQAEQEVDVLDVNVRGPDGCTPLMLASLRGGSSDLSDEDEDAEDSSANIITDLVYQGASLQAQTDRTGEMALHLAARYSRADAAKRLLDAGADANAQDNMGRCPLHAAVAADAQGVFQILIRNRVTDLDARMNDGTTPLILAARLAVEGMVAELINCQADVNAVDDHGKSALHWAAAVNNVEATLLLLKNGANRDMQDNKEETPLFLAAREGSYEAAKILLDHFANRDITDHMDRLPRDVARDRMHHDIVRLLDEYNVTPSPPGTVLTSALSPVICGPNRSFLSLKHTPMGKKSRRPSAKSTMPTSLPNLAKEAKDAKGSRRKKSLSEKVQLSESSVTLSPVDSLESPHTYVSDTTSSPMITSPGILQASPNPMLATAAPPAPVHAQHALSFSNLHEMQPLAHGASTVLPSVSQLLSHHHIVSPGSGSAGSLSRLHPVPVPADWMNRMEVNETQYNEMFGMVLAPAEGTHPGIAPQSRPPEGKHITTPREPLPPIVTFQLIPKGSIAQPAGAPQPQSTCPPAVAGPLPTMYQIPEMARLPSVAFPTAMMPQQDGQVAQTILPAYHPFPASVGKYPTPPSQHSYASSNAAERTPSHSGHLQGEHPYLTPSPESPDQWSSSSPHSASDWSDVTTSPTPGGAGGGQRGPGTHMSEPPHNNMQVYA

[6] = target: Pro-neuregulin-1, membrane-bound isoform (Homo sapiens) (UniProt Q02297); assay: small molecules binding neuregulin-1 protein – biochemical, small-molecule microarray, fluorescence 635/667, psychiatric disease protein project, primary screen (AID 1075); conditions: NRG1 binding, 635 nm fluorescence, higher = more signal;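 also: score combines 667 nm spot fluorescence with signal to noise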
[7] = test system: Neuregulin-1 EGF-like domain; assay: small molecules binding NRG1 EGF domain – biochemical, small-molecule microarray, 635 nm fluorescence, primary screen (AID 1081); conditions: higher = more signal;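 also: binding of the protein to compounds printed on small-molecule microarray slides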
[8] = FRG1 expression reporter modulators in myotubes – cell-based, C2C12 myotubes, firefly/Renilla luciferase, luminescence, FRG1 inhibition for FSHD, primary screen (AID 1084); conditions: FRG1 promoter luciferase, higher = more signal, called active from +8 up or from −8 down
[9] = small molecules captured by biotinylated probe aFST – biochemical, small-molecule microarray, fluorescence 635/667, stem cell growth factor project, primary screen (AID 1086); conditions: higher = more signal;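 also: score merges 667 nm fluorescence with signal-to-noise of each printed compound spot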
[10] = binders of probe aHhip on microarray, primary screen, stem cell growth factor project, biochemical, small-molecule microarray, fluorescence 635/667 (AID 1087); conditions: higher = more signal;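 also: score merges spot fluorescence at 667nm with spot signal to noise ratio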
[11] = test system: PRMT1 (protein arginine N-methyltransferase 1); assay: small molecules binding arginine methyltransferase PRMT1 – biochemical, small-molecule microarray, 635 nm fluorescence, primary screen (AID 1088); conditions: higher = more signal;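 also: binding of Prmt1 protein to compounds spotted on small-molecule microarray slides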
[12] = growth effects on S. cerevisiae YJM789 – YJM789 clinical isolate, OD600, 24 h, basal, primary screen (AID 1089); conditions: higher = more signal, called active from +8 up or from −8 down;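 also: growth of clinical yeast isolate S. cerevisiae YJM 789 seeded 1000 cells per well; test concentration not given here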
[13] = S. pombe growth modifiers, basal conditions – strain 972, OD600, 24 h, no modulator, primary screen (AID 1090);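 also: basal condition with compound alone and no growth modifier present; test concentration not given here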; conditions: S. pombe 972 growth, higher = more signal, called active from +8 up or from −8 down
[14] = budding yeast growth modifiers under rapamycin – strain BY4716, OD600, 96 h, primary screen (AID 1091); also: test concentration not given here; conditions: S. cerevisiae BY4716 + rapamycin, higher = more signal, called active from +8 up or from −8 down
[15] = target: Torsin-1A-interacting protein 2 (Homo sapiens) (UniProt Q8NFQ8); assay: small molecules binding lysate-expressed LULL1 – cell lysate, human LULL1 lysate, 635/667 nm fluorescence, primary screen (AID 1092); conditions: small-molecule microarray, hLULL1 lysate binding, 635 nm fluorescence; higher = more signal;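 also: probe is lysate of COS7 cells overexpressing human LULL1; score merges per-feature 667 nm fluorescence with signal-to-noise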
[16] = optical density change of DRC41 E. coli – strain DRC41, OD650, 24 h, E. coli filamentation project, primary screen (AID 1093);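 also: MC1000 strain lacking acrAB efflux and sulA so SOS filamentation is blocked; test concentration not given here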; conditions: E. coli DRC41 growth, higher = more signal, called active from +8 up or from −8 down
[17] = probe aLefty2 binding to arrayed compounds – biochemical, biotinylated probe, 635/667 nm fluorescence, primary screen (AID 1094); conditions: small-molecule microarray, higher = more signal;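 also: score merges spot fluorescence near 667 nm with spot signal-to-noise ratio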
[18] = test system: Noggin (protein binding on small-molecule microarray); assay: small molecules binding Noggin protein – biochemical, 635/667 nm fluorescence, primary screen (AID 1095); conditions: 635 nm fluorescence, higher = more signal;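 also: score merges 667 nm feature fluorescence with signal to noise over triplicate slides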
[19] = target: Neurogenic locus notch homolog protein 3 (Homo sapiens) (UniProt Q9UM47); assay: small molecules binding NOTCH3 protein – biochemical, 635/667 nm fluorescence, primary screen (AID 1096); conditions: small-molecule microarray, 635 nm fluorescence, higher = more signal
Neurogenic locus notch homolog protein 3 (Homo sapiens), sequence (Q9UM47 whole entry, looked up): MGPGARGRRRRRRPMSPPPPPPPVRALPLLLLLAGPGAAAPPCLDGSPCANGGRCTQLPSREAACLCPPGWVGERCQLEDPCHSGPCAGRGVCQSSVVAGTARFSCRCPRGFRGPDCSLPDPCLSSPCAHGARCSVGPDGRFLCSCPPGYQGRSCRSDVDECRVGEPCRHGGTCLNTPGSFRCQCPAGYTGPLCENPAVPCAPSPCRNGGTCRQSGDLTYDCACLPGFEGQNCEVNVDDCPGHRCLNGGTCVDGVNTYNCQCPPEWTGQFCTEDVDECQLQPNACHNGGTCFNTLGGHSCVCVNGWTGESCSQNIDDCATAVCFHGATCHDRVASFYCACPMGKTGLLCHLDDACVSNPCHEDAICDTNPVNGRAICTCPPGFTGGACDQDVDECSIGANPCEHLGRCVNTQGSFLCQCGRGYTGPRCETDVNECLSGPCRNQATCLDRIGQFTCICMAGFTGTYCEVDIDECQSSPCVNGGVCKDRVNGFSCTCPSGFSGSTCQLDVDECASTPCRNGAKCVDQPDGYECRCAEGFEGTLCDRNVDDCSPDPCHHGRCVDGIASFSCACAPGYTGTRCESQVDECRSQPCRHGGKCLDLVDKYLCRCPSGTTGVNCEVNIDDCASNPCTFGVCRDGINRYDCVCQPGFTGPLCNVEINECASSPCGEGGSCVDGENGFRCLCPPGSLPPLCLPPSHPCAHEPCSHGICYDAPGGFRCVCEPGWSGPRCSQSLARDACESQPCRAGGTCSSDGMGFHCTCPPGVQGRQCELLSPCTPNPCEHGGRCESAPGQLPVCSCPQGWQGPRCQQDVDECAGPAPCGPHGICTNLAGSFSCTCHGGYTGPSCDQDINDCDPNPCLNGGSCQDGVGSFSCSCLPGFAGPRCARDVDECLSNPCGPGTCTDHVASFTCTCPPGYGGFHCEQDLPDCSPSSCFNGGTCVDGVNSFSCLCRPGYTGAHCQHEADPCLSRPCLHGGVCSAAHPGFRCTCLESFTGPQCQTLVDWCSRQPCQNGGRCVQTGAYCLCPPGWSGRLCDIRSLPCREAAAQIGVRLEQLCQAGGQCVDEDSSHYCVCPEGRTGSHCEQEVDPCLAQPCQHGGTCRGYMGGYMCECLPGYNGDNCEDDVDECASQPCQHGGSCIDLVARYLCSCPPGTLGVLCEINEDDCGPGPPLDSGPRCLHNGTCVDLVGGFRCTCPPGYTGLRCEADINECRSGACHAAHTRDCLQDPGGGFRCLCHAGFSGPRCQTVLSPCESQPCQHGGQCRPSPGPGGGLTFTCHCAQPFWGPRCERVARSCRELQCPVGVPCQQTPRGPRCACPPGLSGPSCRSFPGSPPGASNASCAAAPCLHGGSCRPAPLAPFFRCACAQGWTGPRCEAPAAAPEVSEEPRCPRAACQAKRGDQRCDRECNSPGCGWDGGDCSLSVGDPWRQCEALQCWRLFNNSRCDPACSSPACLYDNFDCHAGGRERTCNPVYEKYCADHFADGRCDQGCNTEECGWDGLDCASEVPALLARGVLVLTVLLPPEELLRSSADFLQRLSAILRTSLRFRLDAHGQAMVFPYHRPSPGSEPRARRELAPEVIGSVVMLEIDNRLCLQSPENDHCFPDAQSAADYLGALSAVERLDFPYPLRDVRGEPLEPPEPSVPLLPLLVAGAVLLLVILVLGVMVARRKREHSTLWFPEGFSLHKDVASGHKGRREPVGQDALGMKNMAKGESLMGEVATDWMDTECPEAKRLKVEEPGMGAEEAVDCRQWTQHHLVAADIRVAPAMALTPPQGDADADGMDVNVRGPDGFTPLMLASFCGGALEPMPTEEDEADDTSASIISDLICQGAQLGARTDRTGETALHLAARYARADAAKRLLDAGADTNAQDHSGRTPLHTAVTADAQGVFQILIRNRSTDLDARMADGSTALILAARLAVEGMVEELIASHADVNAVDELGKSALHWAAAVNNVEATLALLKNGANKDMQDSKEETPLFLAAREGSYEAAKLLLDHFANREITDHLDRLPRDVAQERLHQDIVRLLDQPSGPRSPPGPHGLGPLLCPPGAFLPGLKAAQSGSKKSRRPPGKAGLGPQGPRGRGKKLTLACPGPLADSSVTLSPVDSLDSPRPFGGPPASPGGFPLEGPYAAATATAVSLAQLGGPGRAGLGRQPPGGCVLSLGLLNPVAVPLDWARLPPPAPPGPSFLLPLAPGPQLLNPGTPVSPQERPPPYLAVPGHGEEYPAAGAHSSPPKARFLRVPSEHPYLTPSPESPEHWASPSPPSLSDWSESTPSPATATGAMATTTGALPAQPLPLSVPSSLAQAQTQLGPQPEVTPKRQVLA

[20] = probe aEGFR binding to arrayed compounds – biochemical, biotinylated probe, 635/667 nm fluorescence, primary screen (AID 1097); conditions: small-molecule microarray, higher = more signal;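 also: probe is a biotinylated anti-EGFR antibody binding compounds printed on slides; score combines fluorescence near 667 nm and signal to noise of each spot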

Structure (SMILES)	composite z-score [1]	composite z-score [2]	composite z-score [3]	composite z-score [4]	composite z-score [5]	composite z-score [6]	composite z-score [7]	z-score [8]	composite z-score [9]	composite z-score [10]	composite z-score [11]	z-score [12]	z-score [13]	z-score [14]	composite z-score [15]	z-score [16]	composite z-score [17]	composite z-score [18]	composite z-score [19]	composite z-score [20]
COC(=O)C(CC#Cc1ccc2c(c1)[C@]1(C(=O)N2)[C@H](C(=O)O)[C@H]2C(=O)O[C@H](c3ccccc3)[C@H](c3ccccc3)N2[C@@H]1c1ccc(O)cc1)C(=O)OC	0.43	0.108	-0.0973	0.528	-0.806	1.42	1.23	1.34 (inactive)	-0.384	-0.236	0.615	1.06 (inactive)	0.819 (inactive)	-0.567 (inactive)	2.12	-0.913 (inactive)	-0.188	-0.868	-0.608	-0.0514
C=CCOC(=O)[C@H]1[C@@H]2C(=O)O[C@@H](c3ccccc3)[C@@H](c3ccccc3)N2[C@@H](c2ccc(OCCOC(=O)[C@@H]3C[C@@H]4C(=O)N[C@@H](CCCC[N+](C)(C)C)C(=O)N4[C@@H]3c3ccc(O)cc3)cc2)[C@]12C(=O)Nc1ccccc12	-0.518	0.964	-0.0503	0.439	0.459	0.206	1.15	0.277 (inactive)	-0.367	-0.0618	1.55	-1.27 (inactive)	-3.66 (inactive)	-1.02 (inactive)	2.84	0.155 (inactive)	0.236	1.64	1.12	-0.0663
O=C1c2ccccc2[C@@]2(Cc3ccccc3N(CC(F)(F)F)C2=O)[C@H](c2ccc(CO)cc2)N1Cc1ccccc1Cl	-0.351	-0.112	-0.147	-0.0091	0.0933	-0.0415	0.222	-0.163 (inactive)	-0.121	-0.226	1.22	-0.146 (inactive)	-0.172 (inactive)	-1.62 (inactive)	-0.0577	0.0194 (inactive)	-0.159	0.476	-0.0169	-0.118
COCCOC(=O)N1C(=O)[C@@]2(c3cc(C#CC4=CCCCC4)ccc31)[C@H](C(=O)Nc1nc3ccccc3s1)[C@H]1C(=O)O[C@H](c3ccccc3)[C@H](c3ccccc3)N1[C@@H]2c1ccccc1OCCO	0.346	0.189	0.0871	0.77	1.49	1.15	1.08	1.29 (inactive)	0.965	0.463	1.55	1.25 (inactive)	0.812 (inactive)	3.25 (inactive)	2.15	0.859 (inactive)	0.255	0.883	1.07	0.411
COCCOC(=O)N1C(=O)[C@@]2(c3cc(C#CC4=CCCCC4)ccc31)[C@H](C(N)=O)[C@H]1C(=O)O[C@H](c3ccccc3)[C@H](c3ccccc3)N1[C@@H]2c1ccc(OCCO)cc1	-0.809	0.897	-0.0009	0.806	0.254	0.514	1.19	-0.408 (inactive)	-0.335	-0.237	1.54	1.44 (inactive)	1.28 (inactive)	3.59 (inactive)	1.6	-0.385 (inactive)	-0.399	0.904	1.01	-0.238
